The results in this text go back to PubChem BioAssay AID686978 (National Center for Advancing Translational Sciences (NCATS), 2013).

In all, about 420,000 compounds went through this assay and about 64,000 (15%) were called active. Roughly 27% stayed inconclusive and do not appear here. Calls follow the shape of the dose curve; as a rule, active = well fitted inhibition curve with a large enough effect; inconclusive = small, poorly fitted or top-dose-only effect; inactive = flat fitted curve, though single readings scatter. Not all results are given here. A call without a number means that no potency is given here.
Potency is read from the fitted curve at half-maximal effect.

The test in a line: qHTS for Inhibitors of human tyrosyl-DNA phosphodiesterase 1 (TDP1): qHTS in cells in absence of CPT. Also: nearly all actives have a fitted effect of over 55% in size. Conditions: DT40 Tdp1-/- hTDP1 cells, no CPT, ATP luminescence, 48 h; activity change, negative = growth inhibition: at 46.2 µM (top of the series). The gist of the method: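 Camptothecin absent (DMSO only). Human TDP1-complemented DT40 knockout cells, 400 cells/well, 37 °C for minimum 48 hr; ATP measured via CellTiter-Glo, 30 min dark incubation, luminescence.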
In the case of `CCc1nnc(NC(=O)CSc2nnc(Cc3ccccc3)n2-c2ccc(OC)cc2)s1`, the Potency entry was “inactive”. With `Cc1ccc(N=C2SCCCN2C(=O)c2cccc(N3C(=O)CCC3=O)c2)cc1Cl` the entry was “inactive”. With `Cc1ccc(-c2c3c(=O)n(C)c(=O)n(C)c3cn2-c2ccccc2O)cc1` the entry was “inactive”; with `COc1ccccc1CNC(=O)CCCCn1c(=O)c2ccccc2n(CC(=O)Nc2cc(Cl)ccc2C)c1=O`, 10.3 µM (active).

Regarding `CCOC(=O)c1ccc(NC(=O)c2cc(=O)[nH]c3ccccc23)cc1`, the Potency result is “inactive”. On to `COc1ccc2nc(N3CCN(C(=O)c4ccc([N+](=O)[O-])o4)CC3)sc2c1`, for which the Potency was 20.6 µM (active).

For the compound `CC(NC(=O)C(=O)Nc1nccs1)c1ccccc1` (centres undefined), the Potency entry was “inactive”. For the compound `CC1CCCC(C)N1C(=O)CSc1nnnn1C1CCCC1` (centres undefined), the Potency entry is “inactive”. With `COC(=O)c1cccc(Cn2nnc3sc4c(c3c2=O)CCC(C(C)(C)C)C4)c1` (centres undefined) the figure was 18.4 µM (active); with `Cn1c(SCC(=O)Nc2ccc(Cl)cc2)nc(O)cc1=O`, “inactive”. Regarding `CC(C(=O)NC1CCCC1)N(c1ccc(Oc2ccccc2)cc1)S(C)(=O)=O` (centres undefined), the Potency entry is “inactive”. As to `CC(=O)N/C(=C/c1ccc(OC(F)F)cc1)C(=O)O`, the Potency result is “inactive”. With `CS(=O)(=O)c1ccc(Cl)c(NC(=O)COC(=O)c2cccc(S(=O)(=O)N3CCCC3)c2)c1` the entry was “inactive”; with `CCCc1nn2c(=O)cc(COC(=O)c3ccc(NC(=O)COc4ccc(F)cc4)cc3)nc2s1`, “inactive”; with `Cn1c2c(c(=O)n(C)c1=O)C(c1ccc(O)cc1)Nc1ccccc1O2` (centres undefined), “inactive”.

For the compound `O=C(NCc1ccccn1)c1cc(-c2ccccc2Cl)on1`, the Potency result was “inactive”.

For the compound `COc1ccc(/C=C(\NC(=O)c2ccccc2)C(=O)NCCN2CCOCC2)cc1OC`, the Potency entry was “inactive”.

As for `CC(C)OC(=O)C(C#N)c1nc2ccccc2nc1N1CCN(Cc2ccccc2)CC1` (centres undefined), the Potency was 23.1 µM (active). With `Cc1ccc(C(=O)CSc2ccccc2C(=O)O)cc1` the entry was “inactive”. With `Cc1ccc2c(c1)N(C(=O)CCC(=O)NCc1cccnc1)CCO2` the entry was “inactive”. With `O=c1ccc2cc(S(=O)(=O)NCCCc3ccccc3)ccc2[nH]1` the entry was “inactive”; with `O=C(COc1ccc(Cl)cc1)N(Cc1ccco1)Cc1ccco1`, 20.6 µM (active).

Take `CCOc1ccc(-c2n[nH]c(=S)n2/N=C/c2cc3c(cc2[N+](=O)[O-])OCO3)cc1`: the Potency result is “inactive”. For the compound `Cc1ccc(S(=O)(=O)/N=C(\N)c2ccc(F)cc2)cc1`, the Potency result was “inactive”. With `O=C1NCCn2nc3ccccc3c21` the entry was “inactive”; with `O=C(NCCCN1CCOCC1)c1ccc(N2CCCC2)c([N+](=O)[O-])c1`, “inactive”; with `CC(C)(C)c1ccc(SCCc2ccncc2)cc1`, 16.4 µM (active).

For `COc1ccc2nc(N3CCCC(O)C3)c(C#N)cc2c1` (centres undefined), the Potency entry was “inactive”. Regarding `CCOC(=O)N1CCN(S(=O)(=O)c2ccc(-n3cnnn3)cc2)CC1`, the Potency result was “inactive”.

Regarding `CC(C)CCNC(=O)CCNS(=O)(=O)c1ccc(Cl)cc1`, the Potency result was “inactive”. With `O=C(c1cc2cc(Br)cc(Br)c2oc1=O)N1CCOCC1` the entry was “inactive”.

For `COc1cc(/C=N/NC(=O)c2cc(-c3ccccc3C)nc3ccccc23)cc(OC)c1O`, the Potency is 6.51 µM (active). With `O=C(O)CSCc1nc2ccccc2s1` the entry was “inactive”. With `CCCCOP(=O)(c1ccc(N(C)C)cc1)C(O)c1cc(OC)ccc1OC` (centres undefined) the entry was “inactive”; with `CC(=O)Nc1cc2ccc(OC(C)=O)cc2oc1=O`, “inactive”; with `CC(C)CN1CCNC(=O)C1CC(=O)N(C)CC1CCOCC1` (centres undefined), “inactive”.

Turning to `CC1CCc2sc3nc(N4CCN(CCO)CC4)n4ncnc4c3c2C1` (centres undefined), the Potency entry was “inactive”. For `O=C(COC(=O)CCCSc1nc2ccccc2[nH]1)Nc1ccc(Oc2ccccc2)cc1`, the Potency entry is “inactive”. With `CCOC(=O)N1CCN(CC(=O)c2ccc3c(c2)CCN3)CC1` the entry was “inactive”. For the compound `C=CCn1c(SCc2ccc(C(=O)NCCO)cc2)nc2ccccc2c1=O`, the Potency result was “inactive”. With `COc1ccc(OC)c(C(C)NC(=S)Nc2ccc(S(=O)(=O)Nc3ncccn3)cc2)c1` (centres undefined) the entry was “inactive”; with `Cc1ccc(-n2c(SCC(=O)NCc3ccc4c(c3)OCO4)nnc2-c2cccnc2)c(C)c1`, “inactive”; with `CCN(CC)S(=O)(=O)c1ccc2[nH]cc(C(=O)NCCc3ccccc3)c(=O)c2c1`, 14.6 µM (active). With `Oc1ccc(Cl)cc1/C=N/c1nc2ccccc2[nH]1` the entry was “inactive”. On to `COc1ccc(CNC(=O)COC(=O)C2=Cc3ccccc3OC2)cc1`, for which the Potency entry was “inactive”.

Consider `CCNC(=O)c1cccc(NC(=O)C2CC(=O)N(CCc3ccccc3)C2)c1` (centres undefined), for which the Potency entry is “inactive”. Take `O=C1COc2c1ccc(O)c2O`: the Potency result is “inactive”. On to `CCc1n[nH]c(=S)n1/N=C/c1c[nH]c2ccc(Br)cc12`, for which the Potency was 18.4 µM (active). With `Cc1cc(C)n(CCNC(=O)CC2C(=O)NCCN2Cc2ccc(C)o2)n1` (centres undefined) the entry was “inactive”; with `CCc1cccc(NC(=O)CCNS(=O)(=O)c2cccc3nonc23)c1`, “inactive”.

For `CCC(CC)C(=O)Nc1c2c(nn1-c1ccc(C)cc1)CS(=O)(=O)C2`, the Potency entry is “inactive”.

Consider `CCCc1[nH]nc2c1C(C1CC=CCC1)C(C#N)=C(N)O2` (centres undefined), for which the Potency was 13 µM (active). Turning to `COC(=O)CN1C(=O)[C@H]2[C@@H](/C=C/c3ccccc3)N3C(=O)CN(Cc4ccccc4)C(=O)[C@@]3(Cc3ccccc3)[C@H]2C1=O`, the Potency entry was “inactive”. Turning to `CCN(CC)C(CNC(=O)CSc1nnnn1-c1cccc(F)c1)c1ccco1` (centres undefined), the Potency result was “inactive”. With `CC(C)(C)n1ncc2c(=O)n(Cc3ccc(Cl)cc3)cnc21` the figure was 23.1 µM (active). Turning to `Cc1ccc(C(=O)Nc2ccccc2-c2ccccc2)cc1S(=O)(=O)Nc1ccccc1`, the Potency was 14.6 µM (active). With `Cc1cccc(NC(=O)CSc2nnc(NC(=O)CN3CCOCC3)s2)c1` the entry was “inactive”. With `O=C(CN1CCN(c2ccc(O)cc2)CC1)Nc1ccc(-c2ccccc2)cc1` the entry was “inactive”.

With `COc1cc(C(=O)NC(=S)NCc2ccco2)cc(OC)c1OC`, the Potency was 20.6 µM (active). With `COc1ccccc1N(CC(=O)NC1CCCC1)C(=O)C1(C)CC(=O)N=C2C=CC(C)=CN21` (centres undefined), the Potency result was “inactive”. With `Cc1c(C)n(Cc2ccc(Cl)cc2)c2ccc(C(=O)N3CCN(c4ccccc4F)CC3)cc12`, the Potency was 23.1 µM (active).

Turning to `COc1ccc(C(=O)COC(=O)c2c(C)noc2C)cc1Cl`, the Potency entry was “inactive”.

Turning to `O=C(Nc1cccnc1)c1ccc(Cl)c([N+](=O)[O-])c1`, the Potency entry was “inactive”. With `CCOc1ccc(NC(=O)c2c(NC(=O)Cc3ccccc3)sc3c2CCC(C)C3)cc1` (centres undefined) the figure was 20.6 µM (active); with `COCCNC(=O)CSc1c(C)cnc2c1c(=O)n(C)c(=O)n2C`, “inactive”; with `CC1(C)CC(N(Cc2ccccc2)C(=O)Cc2ccccc2)CCO1` (centres undefined), “inactive”.

Consider `COc1ccc(CN2C(=O)C(CC(=O)NC3CCCCC3)CC(C(=O)N3CCOCC3)=C2C)cc1` (centres undefined), for which the Potency entry was “inactive”. With `COc1ccc(CC(=O)Nc2nc3n(n2)C(c2ccccc2)CC(=O)N3)cc1OC` (centres undefined) the entry was “inactive”; with `CCCc1nnc(NC(=O)CCC(=O)NC2CC2)s1`, “inactive”. `CCOC(=O)C1=CC[C@@H](c2ccccc2)N(S(=O)(=O)c2ccc(C)cc2)[C@H]1c1ccc(CC)cc1`: the Potency is 16.4 µM (active).

Take `O=C(O)C1CCCN(S(=O)(=O)c2cccc3cccnc23)C1` (centres undefined): the Potency result was “inactive”.

For the compound `O=C(NC1CCCCC1)C1CC(=O)N(CCc2ccccc2)C1` (centres undefined), the Potency result is “inactive”. Consider `c1ccc(-c2[nH]ncc2-c2nc3ccccc3[nH]2)cc1`, for which the Potency entry was “inactive”. As for `COC(=O)c1cccc(C(=O)N2CCCC(Nc3ccc4c(c3)OCCO4)C2)c1` (centres undefined), the Potency result is “inactive”.

Consider `CCc1nnc(NS(=O)(=O)c2ccc(NC(=S)NC(=O)/C=C/c3cccs3)cc2)s1`, for which the Potency result is “inactive”. As for `CCOC(=O)c1cccc(NC(=O)C2CCCN(S(=O)(=O)c3cnc[nH]3)C2)c1` (centres undefined), the Potency entry was “inactive”. With `CCC(C)OC(=O)C(C)Oc1ccc(-c2ccccc2)cc1` (centres undefined) the entry was “inactive”. Consider `CCC(C)c1ccccc1N1CC(C(=O)N2CCN(S(=O)(=O)c3ccc(F)cc3)CC2)CC1=O` (centres undefined), for which the Potency result was “inactive”.

On to `CC(C)=CCN1CCN(CCCc2ccccc2)CC1CCO` (centres undefined), for which the Potency entry was “inactive”. With `CC(C)C(=O)Nc1c(O)c2ccccc2[nH]c1=O` the entry was “inactive”; with `CC(C(=O)NCCc1ccc(S(N)(=O)=O)cc1)N1C(=O)CC(C)(C)Sc2ccccc21` (centres undefined), “inactive”; with `CCOC(=O)C1=C(c2ccccc2)N=C2SCC(=O)N2C1c1ccc(O)c(OC)c1` (centres undefined), “inactive”.

In the case of `COc1cccc(NC(=O)CSc2nnc(Cc3ccc(OC)c(OC)c3)o2)c1`, the Potency entry is “inactive”. With `CC(=O)NC(CC(=O)Nc1nc(-c2ccccc2)c(C(C)=O)s1)c1ccccc1` (centres undefined) the entry was “inactive”; with `O=C(CCNS(=O)(=O)c1ccccc1C(F)(F)F)NCc1ccc2c(c1)OCO2`, “inactive”. As to `O=C(Cc1ccccc1)n1nc(-c2ccccc2)nc1NCc1ccco1`, the Potency entry was “inactive”. With `CC(OC(=O)CNC(=O)c1ccc(Cl)c([N+](=O)[O-])c1)C(=O)NCc1ccco1` (centres undefined), the Potency result is “inactive”. In the case of `C=CCNC(=O)c1ccc2nc(-c3ccco3)c(-c3ccco3)nc2c1`, the Potency is 11.2 µM (active). With `Cc1nn(C(=O)c2c(F)cccc2F)c(C)c1S(=O)(=O)N1CCOCC1` the entry was “inactive”. With `COc1ccc(C(=NN)c2ccc(OC)cc2)cc1` the entry was “inactive”. With `CC(OC(=O)c1ccc(NS(=O)(=O)c2ccc3[nH]c(=O)[nH]c3c2)cc1)C(=O)Nc1cccc(Cl)c1Cl` (centres undefined) the entry was “inactive”; with `CN1c2ccc(C=O)c3c(C=O)ccc(c23)N(C)C1(C)C`, 7.31 µM (active). Consider `Cc1ccc(CN(C(=O)c2ccccc2[N+](=O)[O-])c2ccccn2)cc1`, for which the Potency is 11.6 µM (active). With `Clc1ccc(Nc2ncnc3c2nnn3Cc2ccccc2)cc1`, the Potency result is “inactive”. For the compound `O=C(NCCO)C(=O)NCC(c1ccc2c(c1)OCO2)N1CCN(c2ccc(F)cc2)CC1` (centres undefined), the Potency result was “inactive”. With `O=C(O)COCC(=O)NCc1csc2ccc(Cl)cc12` the entry was “inactive”. Consider `COc1cnn(-c2ccc([N+](=O)[O-])cc2)c(=O)c1Cl`, for which the Potency entry was “inactive”. `COc1ccc(/C=C2\SC(=S)N(CCC(=O)Nc3cccc(C(=O)O)c3)C2=O)cc1OC`: the Potency entry is “inactive”. On to `O=C(NCCN=C1NS(=O)(=O)c2ccccc21)c1ccc(S(=O)(=O)N2CCOCC2)cc1`, for which the Potency result is “inactive”. For `Cc1ccccc1-c1nnc(SCC(=O)NCc2ccc3c(c2)OCO3)n1C`, the Potency result was “inactive”. With `COc1ccc(C2C(C#N)=C(N)N(c3ncn[nH]3)C3=C2C(=O)CCC3)cc1` (centres undefined) the entry was “inactive”; with `O=C(O)CCC(=O)N(Cc1ccccc1)Cc1ccccc1`, “inactive”; with `Cc1ccccc1N1CCN(C2CCCN(C(=O)c3cn4c(C)cccc4n3)C2)CC1` (centres undefined), 14.6 µM (active). In the case of `NC(=O)c1sc(-c2ccsc2)cc1N`, the Potency result is “inactive”.
